# Bioassay records deposited in PubChem BioAssay by several laboratories.
# Jurkat NFkB inh: inhibitors of the PMA/ionomycin-induced NF-kB reporter in Jurkat cells | 330,000 compounds, 0.53% hits | inhibition, % at 4 µM | AID 435003 | PMA/ionomycin-induced NF-kB luciferase reporter, luminescence; in the data active = inhibition above about 50%
# NTR1 ag: activates human neurotensin receptor 1; activation, % at 20 µM; P30989; NTR1-U2OS beta-arrestin-GFP spot imaging, agonist mode; AID 493036; 330,000 compounds, 0.17% hits;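 active = activation at or above 40% of the spot to cytoplasm intensity ratio, with at least 20 cells analyzed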;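 also: 0% = DMSO without peptide and 100% = 100 nM NTR1 peptide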
# 697 NFkB inh: inhibitors of the PMA/ionomycin-induced NF-kB reporter in 697 B cells | 697 B-cell NF-kB luciferase reporter, 16 h | inhibition, % at 4 µM | 330,000 compounds, 0.33% hits; in the data active = inhibition above about 35%
# Beta apoptosis: blocks beta cell apoptosis. 300,000 compounds, 0.8% hits. protection from apoptosis, % (no concentration beside the values). AID 435005. INS-1E cytokine-induced death, ATP luminescence, 48 h; percent of positive-control rescue, neutral wells zero;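 active = Every replicate reaches about 75%, or at least half do and their mean reaches it too, limit read from the data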;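 also: 0% = cytokine-treated negative control wells and 100% = positive control rescue; higher means more ATP so stronger rescue from cytokine killing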
# A1 inh: inhibitors of the anti-apoptotic protein A1, read as caspase activation; MEF A1-2A-BIM cells, Caspase-Glo 3/7 luminescence, 3 h; percent of clofoctol response, vehicle zero; AID 2462; 330,000 compounds, 0.066% hits; caspase activation, % (concentration not given with the values);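 active = over half of replicate activation scores above 10%, or exactly half above 10 with the replicate mean above 10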
# Mdm2-MdmX inh: inhibitors of human Mdm2/MdmX interaction. O15151+Q00987. SaOS-2 split-luciferase Mdm2/MdmX complementation, luminescence. inhibition, % at 8 µM. 330,000 compounds, 3% hits. AID 485346;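 active = inhibition of at least 50% at 8 µM in the primary screen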
# Target sequence (O15151 whole entry, looked up): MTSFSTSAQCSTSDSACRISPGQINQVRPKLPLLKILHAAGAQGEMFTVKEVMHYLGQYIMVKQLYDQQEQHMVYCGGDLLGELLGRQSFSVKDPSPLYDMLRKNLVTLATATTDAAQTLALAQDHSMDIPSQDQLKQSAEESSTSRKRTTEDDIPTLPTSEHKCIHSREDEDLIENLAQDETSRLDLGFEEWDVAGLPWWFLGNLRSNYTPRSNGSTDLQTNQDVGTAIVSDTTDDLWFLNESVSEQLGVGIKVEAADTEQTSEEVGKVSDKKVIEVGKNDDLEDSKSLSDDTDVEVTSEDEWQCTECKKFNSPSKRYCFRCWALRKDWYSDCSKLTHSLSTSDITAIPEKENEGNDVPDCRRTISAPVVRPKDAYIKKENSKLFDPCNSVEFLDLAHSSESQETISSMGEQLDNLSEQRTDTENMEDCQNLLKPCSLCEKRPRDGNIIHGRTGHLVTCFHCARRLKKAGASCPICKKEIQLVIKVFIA
# Target sequence (Q00987 whole entry, looked up): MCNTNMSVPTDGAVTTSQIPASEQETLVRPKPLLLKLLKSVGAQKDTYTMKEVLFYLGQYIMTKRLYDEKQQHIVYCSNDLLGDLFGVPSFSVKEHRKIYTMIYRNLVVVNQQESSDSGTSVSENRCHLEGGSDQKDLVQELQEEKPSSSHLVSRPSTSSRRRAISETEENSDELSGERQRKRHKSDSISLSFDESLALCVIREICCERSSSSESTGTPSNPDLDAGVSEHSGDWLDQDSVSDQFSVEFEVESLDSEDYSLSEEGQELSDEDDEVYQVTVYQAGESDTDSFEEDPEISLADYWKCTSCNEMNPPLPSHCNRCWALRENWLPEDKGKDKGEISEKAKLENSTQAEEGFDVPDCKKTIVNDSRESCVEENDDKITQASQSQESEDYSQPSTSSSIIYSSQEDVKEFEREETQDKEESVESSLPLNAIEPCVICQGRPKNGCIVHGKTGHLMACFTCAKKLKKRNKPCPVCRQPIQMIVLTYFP
# An asterisk follows results filed as active; / = no result given. Sampled rows, rich in hits. Any-hit rate of the full collection: about 3.8%.
SMILES,Jurkat NFkB inh,NTR1 ag,697 NFkB inh,Beta apoptosis,A1 inh,Mdm2-MdmX inh
CSc1ccccc1NC(=O)c1ccc(N2CC3CC(C2)c2cccc(=O)n2C3)c(NC(=O)c2cccnc2)c1 (stereo not given),12,0,3,6,3,27
COc1ccc(C(=O)OCC(=O)NC2CC2)cc1S(=O)(=O)N(C)Cc1ccccc1,18,-1,4,-4,0,22
CCN(CC)C(=O)c1ccc(S(=O)(=O)N2CCC(c3nc4ccccc4s3)CC2)cc1,33,0,-22,100*,0,6
O=C(Nc1ccc([N+](=O)[O-])cc1)Nc1nc(-c2ccc(Cl)s2)cs1,/,/,/,129*,0,/
O=C(N/N=C\c1cn(-c2ccccc2)nc1-c1ccccc1)c1ccc(Br)o1,-18,2,1,110*,-2,42
COc1ccc(Cl)c(Cn2c(NCc3ccco3)nc3c2c(=O)n(C)c(=O)n3C)c1,11,2,-8,78*,-1,20
c1ccc(-c2csc3ncnc(NCC4COc5ccccc5O4)c23)cc1 (stereo not given),/,/,/,127*,-1,/
O=C1C(Cl)=C(NCc2cccnc2)C(=O)c2ccccc21,-1,4,-13,84*,0,14
O=C(COC(=O)c1ccccc1O)NC12CC3CC(CC(C3)C1)C2,-5,-1,-4,1,1,-8
CCn1c(=O)c([N+](=O)[O-])c(N2CCN(Cc3ccc4c(c3)OCO4)CC2)c2ccccc21,16,8,9,129*,0,16
COc1ccccc1NC1CCCCC1NS(=O)(=O)c1ccccc1 (stereo not given),11,0,21,0,0,-3
CC(C)Cn1c(N)c(C(=O)COC(=O)CC23CC4CC(CC(C4)C2)C3)c(=O)n(C)c1=O,47,20,-15,105*,0,27
FCCCOc1ccc(-c2nccc(-c3ccccn3)n2)cc1,-4,7,-8,1,0,-19
Fc1ccc2nc(Nc3nc4c(F)cc(F)cc4s3)sc2c1,/,/,/,90*,-4,/
Cn1ccnc1C(=O)c1cc(SCC(=O)NC2CC2)nc2ccccc12,0,0,13,-6,0,13
O=C(NCc1cccc(OC(F)(F)F)c1)C1CCC(=O)N(Cc2cccc(F)c2)C1 (stereo not given),2,-1,-12,1,0,3
Cc1ccc(N2CC(C(=O)NCc3n[nH]c(=O)c4ccccc34)CC2=O)cc1C (stereo not given),-9,0,4,-7,1,37
CCCCN1C(=O)/C(=C2\SC(N3CCCCC3)=NC2=O)c2ccccc21,-52,14,-83,80*,-2,-11
Cc1nn(-c2ccccc2)c(C)c1C(=O)N1CCN(S(=O)(=O)c2ccccc2)CC1,10,4,19,-1,1,16
O=C(CCCCC(=O)Nc1ccc(F)cc1F)Nc1ccc(F)cc1F,11,0,-5,133*,-1,17
CCC1CCCCN1C(=O)c1cc(COc2ccc(-n3cncn3)cc2)on1 (stereo not given),6,0,1,104*,0,7
COc1ccc(C(C(=O)NC2CCCCC2)N(C(=O)CCl)c2cccc(Cl)c2)cc1 (stereo not given),/,/,/,99*,2,/
Nc1nc(-c2ccccn2)nc(N)c1Cc1c(F)cccc1Cl,-17,1,-10,96*,0,43
Cc1cc(C)n2nc(SCc3cccc(S(=O)(=O)N(C)C)c3)nc2n1,-23,-1,-24,/,0,-24
Cc1cc(Cl)ccc1NC(=O)CSc1n[nH]c(N)n1,-14,-1,12,-11,-1,-14
SMILES,Jurkat NFkB inh,NTR1 ag,697 NFkB inh,Beta apoptosis,A1 inh,Mdm2-MdmX inh
Cc1ccccc1Oc1cc(NC(=O)CCCn2nc(C)c([N+](=O)[O-])c2C)cc([N+](=O)[O-])c1,0,11,-21,105*,0,14
COCCNc1nc2c(c(=O)n(C)c(=O)n2C)n1Cc1cccc(C(F)(F)F)c1,12,3,-10,87*,0,7
Cc1cc2c([nH]c3ccccc32)c2c1OC(C)(C)C=C2,-82,10,-66,/,2,-172
O=C(Cc1ccc([N+](=O)[O-])cc1)OCc1c(F)cccc1Cl,2,2,-10,1,0,-7
Nc1ccc(Br)cc1-c1nc2ccccc2[nH]c1=O,-21,1,-14,102*,0,4
OC(CNC1CCCCC1)COCCOc1ccc(Br)cc1 (stereo not given),1,0,7,106*,0,30
COc1cc(OC)cc(C(=O)OC/C(O)=C(\C#N)c2nc3ccccc3[nH]2)c1,8,2,19,101*,-1,2
CCCCn1c(N)c(N(CCOC)C(=O)COC(=O)/C=C/c2ccc(Br)cc2)c(=O)[nH]c1=O,3,3,-7,/,0,0
Cc1ccc(S(=O)(=O)NCCc2ccncc2)cc1[N+](=O)[O-],-21,2,3,-1,-1,14
N#CC(C#N)=C1C=CC=CN1/C(=C\c1ccco1)C(=O)c1ccc(Br)cc1,/,/,/,101*,1,/
O=C(Cc1cccc2ccccc12)Nc1ccc(OC(F)F)c(Cl)c1,10,8,25,-10,1,29
CC(C)(C)c1ccc(C(=O)NCc2ccccc2)cc1,-35,0,-59,5,0,-39
Cc1ccccc1NC(=O)/C=C/c1ccc([N+](=O)[O-])s1,/,/,/,120*,-2,/
COc1ccc(S(=O)(=O)N2CCOCC2)cc1NC(=O)Cc1coc2cc(C)c(C)cc12,-18,0,-5,-4,-1,13
CC(=O)c1ccc(S(=O)(=O)NCc2ccc(C(=O)NCC(c3ccccc3)N(C)C)cc2)cc1 (stereo not given),-1,-1,2,-3,0,9
COc1ccccc1-n1c(=O)oc2ccc(Cl)cc2c1=O,-1,2,7,104*,-8,17
CCCN(CC(=O)Nc1ccccc1OC)C(=O)c1ccc(S(=O)(=O)NCc2ccco2)cc1,0,-1,10,-2,-1,3
CC1CC1C(=O)OCC(=O)N(C)c1c(N)n(Cc2ccccc2)c(=O)[nH]c1=O (stereo not given),-5,0,-5,2,0,20
CCOC(=O)[C@H]1[C@H]2COc3ccc(C)cc3[C@@H]2N2C(=O)c3ccc(C)cc3NC(=O)[C@@]12C,10,-1,22,4,0,15
O=C1C=C(Nc2ccc(F)cc2)c2ccccc2C1=O,16,2,11,106*,0,44
O=C1CCCN1CCC(=O)N1CCCC(Nc2ccc(F)c(F)c2)C1 (stereo not given),-7,-1,7,-3,-1,-8
COc1ccc(C(=O)N/N=C/c2sc3ccccc3c2O)cc1,/,/,/,96*,-1,/
